Screening results from PubChem BioAssay.
L3MBTL1 inh – inhibitors of human L3MBTL1 | actives 0.66% (n = 230,000) | AID 485360 | Potency, µM (highest dose often 57.1 µM), for the others: top-dose activity, negative = inhibition, most hits filed as inhibitors | AlphaScreen L3MBTL1–H3K9me1 peptide binding; further: on the % scale 0 is the no-effect control and ±100 the full control effect; nearly all actives have a fitted effect of over 60% in size
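AlphaScreen assay: L3MBTL1 (50 nM final) was preincubated 30 min at room temperature with biotinylated H3(1-15)K9me1 peptide (75 nM final), then 30 min with library compounds; streptavidin donor and nickel chelate acceptor beads (10 ug/mL final) added, 30 min dark.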
JMJD2A Tudor inh – blocks the human JMJD2A Tudor domain. O75164. AlphaScreen JMJD2A-Tudor / H3K4me3 peptide binding. Potency, µM (top dose mostly 114 µM), for inactives: at the top dose activity change, negative = inhibition, actives largely listed as inhibitors. actives 4.4% (n = 390,000). AID 504339; further: on the % scale 0 is the no-effect control and ±100 the full control effect; nearly all actives have a fitted effect of over 50% in size
BAZ2B inh – blocks human BAZ2B | AlphaScreen BAZ2B-H3K14Ac peptide displacement | Q9UIF8 | actives 4.4% (n = 360,000) | Potency, µM (doses to about 114 µM), inactives show at the top dose activity change, negative = inhibition, actives largely listed as inhibitors; further: on the % scale 0 is the no-effect control and ±100 the full control effect; nearly all actives have a fitted effect of over 60% in size
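BAZ2B (50 nM) with biotin-H3(5-23)K14Ac peptide (50 nM) in PBS pH 7.4, 0.01% Tween-20, preformed 30 min, then compound 30 min at room temperature; top concentration 110uM. AlphaScreen streptavidin donor/nickel chelate acceptor beads (10 ug/mL final), 20 min dark, signal read.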
HP1b chromo inh – inhibitors of HP1-beta chromodomain binding to methylated histone tails. P83916. AlphaScreen HP1-beta / biotin-H3K9me3 peptide binding. Potency, µM (doses to about 114 µM), for inactives: at the top dose activity change, negative = inhibition, actives largely listed as inhibitors. actives 0.56% (n = 390,000). AID 540317; further: nearly all actives have a fitted effect of over 70% in size
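HP1-beta protein (50 nM final) preincubated 30 min at room temperature with biotinylated H3(1-18)K9me3 peptide (50 nM) in PBS pH 7.4, 0.01% Tween-20, then compound added for 30 min. AlphaScreen streptavidin donor/nickel chelate acceptor beads (10 ug/mL final), 30 min dark, luminescence read.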
PLK1 PBD block – PLK1 (human) polo-box domain binding inhibition; P53350; Plk1 PBD binding of FITC phosphopeptide, fluorescence polarization; Potency, µM, for the others: max response, negative = inhibition, usual class: inhibitors; actives 2.8% (n = 360,000); AID 720504; further: series mostly up to about 57 µM; on the % scale 0 is the no-effect control and ±100 the full control effect; nearly all actives have a fitted effect of over 65% in size
VDR inhibitor – inhibitors of human vitamin D receptor; VDR-SRC2-3 peptide fluorescence polarization, 2 h; Potency, µM, for inactives: max response, negative = inhibition, usual class: inhibitors; actives 0.93% (n = 400,000); further: on the % scale 0 is the no-effect control and ±100 the full control effect
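Compounds are added to VDR with labelled SRC2-3 coactivator peptide and held 2 h at room temperature. Inhibition of the VDR–peptide interaction is then read as a change in fluorescence polarization.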
* hit, by the source's call; ? = inconclusive; . = no result shown; [ ] = dose if it differs, or a comment. A selection: hits, their analogues and other compounds. The true share with any hit is near 6.9%. The call rests on the fitted dose curve; in most records, active means well fitted curve in the direction sought with a large enough effect; inconclusive means small, poorly fitted or top-dose-only effect, or another doubt; inactive means no such curve, though single readings can be large; an effect the other way counts as inactive or inconclusive. Potency means the concentration at half of the fitted maximal effect.

SMILES	L3MBTL1 inh	JMJD2A Tudor inh	BAZ2B inh	HP1b chromo inh	PLK1 PBD block	VDR inhibitor
CCc1ccc(NC(=O)C(CC)n2nnc(C(=O)OC)c2C(=O)OC)cc1 (stereo not drawn)	.	-13%	3%	9%	.	12%
Oc1ccc(N2CCN(c3ccnc4cc(Cl)ccc34)CC2)cc1	.	56µM*	?	?	-9%	-9%
CC(=O)Oc1ccc2nonc2c1OC(C)=O	.	?	.	20µM*	.	1.4µM*
CCOC(=O)CSc1nnc(CSc2nc(C)cc(C)n2)n1Cc1ccco1	.	-18%	-3%	34%	-8%	-2%
O=[N+]([O-])c1c(NCCO)cc(N2CCCCCC2)c2nonc12	-1%	-23%	-23%	9%	-14%	1%
COCc1cc(C)nc(SCc2ccc(F)cc2)c1C#N	94%	190%	176%	110%	24µM*	-27%
CN1CCN(CCc2ccc(Cl)c(Cl)c2)CC1	.	.	.	.	.	6%
O=[N+]([O-])c1cc(F)cc(F)c1Nc1cc(F)cc(F)c1	.	45µM*	.	?	-2%	6%
COc1cc(NC(=S)N2CCN(c3ccccn3)CC2)c(OC)cc1Cl	-1%	?	-26%	-38%	24µM*	?
CC(=O)C1=C(O)C(=O)N(c2ccc(C(=O)O)cc2)C1c1ccccc1 (stereo not drawn)	.	32µM*	?	9%	-11%	-11%
Cc1ccc(NC(=O)Cn2c(=O)n(-c3ccc(Cl)c(Cl)c3)c(=O)c3c(C)c(C)sc32)c(C)c1	.	-10%	1%	25%	.	-19%
CCOc1ccccc1NC(=O)c1cc(S(=O)(=O)N2CCOCC2)ccc1C	.	-15%	-8%	2%	-12%	-7%
Nc1ccc2c(c1)Cc1cc(N)c(Cl)cc1-2	.	45µM*	.	?	-4%	-5%
CCOc1ccc(NC(=O)Nc2cccn(Cc3ccccc3)c2=O)cc1	-15%	?	40µM*	-16%	1%	6%
COc1cc(/C=N/Nc2ccccc2[N+](=O)[O-])cc(OC)c1O	?	-25%	?	-10%	-6%	-12%
Cc1ccc[n+](CC(=O)Nc2ccc(C)c(C)c2)c1	8%	9%	-3%	41%	4%	6%
COc1ccccc1NS(=O)(=O)c1cccc(-n2c(O)c(C=Nc3ccccc3C(=O)O)c3ccccc3c2=O)c1	-20%	56µM*	40µM*	?	30µM*	-18%
COc1ccc(OCC(=O)Nc2c(C(=O)N3CCN(c4ccccc4)CC3)oc3ccccc23)cc1	.	-23%	-15%[57.1 µM]	10%	.	7%
CCN1/C(=C/c2ccc3cc(C)ccc3[n+]2CC)Sc2ccccc21	-5%	-43%	45µM*	?	11%	4%
COc1ccc(CCN(C)CC(=O)Nc2cc(C)nc3ccccc23)cc1OC	.	0.79µM*	22µM*	22µM*	-2%	-2%
Cc1coc2c1C(=O)C(=O)c1c-2ccc2c(C)cccc12	.	35µM*	35µM*	?	?	?
COc1ccc(OC)c(CNc2ncnc3onc(-c4ccc(Cl)cc4)c23)c1	.	-18%	-20%	26%	.	-8%
COc1ccc(CC(=O)Nc2nc(C)cs2)cc1S(=O)(=O)N1CCOCC1	2%	-15%	3%	58%	-2%	6%
CC1=C(C(=O)Nc2ccccc2C(F)(F)F)C(c2sccc2C)NC(=S)N1 (stereo not drawn)	0%	-18%	-13%	15%	-21%	-11%
COc1ccc(C(=O)OCC(=O)Nc2ccc3[nH]c(=O)[nH]c3c2)cc1	-7%	-11%	1%	35%	3%	-5%
Cc1cccc(N2CCN(CCNC(=O)c3cc4c(s3)CS(=O)(=O)C4)CC2)c1C	.	-30%	-17%	13%	0%	-4%
CC(C)(C)c1ccc(OCCNCc2ccccc2)cc1	9%	2.2µM*	-8%	?	-4%	-4%
COc1cccc(OCC(O)CN2CCN(C)CC2)c1 (stereo not drawn)	.	1µM*	50µM*	?	1%	-17%
